Source: PubChem BioAssay AID1020 (Sanford-Burnham Center for Chemical Genomics, 2008)
Out of some 200,000 compounds screened, about 240 (0.12%) were called active. Rule as the data show it: active = inhibition above about 50%; inactive = the rest. This excerpt belongs to a sample that is enriched for actives.

Each compound was assayed on glucose-6-phosphate dehydrogenase [Leuconostoc mesenteroides] (assay: L. mesenteroides G6PDH inhibitors, counter-screen for G6PDH-coupled screening assays, biochemical, Leuconostoc mesenteroides enzyme (AID 1020)). Conditions: Purified L. mesenteroides G6PDH, diaphorase/resazurin coupled fluorescence, 45 min; at 5 µM; hits give high values.
For `Cc1ccc(COc2ccc(C(=O)NN)cc2)cc1`, the inhibition was 10.9% (inactive). `Cc1ccc(-c2cc(N)on2)cc1` was tested, and the inhibition was 4.2% (inactive). `CC(=O)N1c2ccccc2N(Cc2ccc([N+](=O)[O-])cc2)C(=O)C1(C)C` was tested, and the inhibition was 4.5% (inactive). For `CCc1nc(C)cn1S(=O)(=O)c1cc([N+](=O)[O-])ccc1Cl`, the inhibition was 6.7% (inactive). With `CCOC(=O)CNC(=O)/C=C/c1c(Cl)cccc1Cl` the inhibition was 1.5% (inactive). For `CC(C)N1C(=O)N(c2ccccc2)C(C)(O)CC1(C)C` (stereo not given), the inhibition was 5.1% (inactive). `C=CCn1c(CCNC(=O)c2cccs2)n[nH]c1=S` was tested, and the inhibition was 10.1% (inactive). With `CCNC(=S)N(CCc1c(C)[nH]c2ccc(C)cc12)Cc1ccco1` the inhibition was 13.2% (inactive). In the case of `COc1cccc(CC(=O)N2CCCC(CCC(=O)N3CCN(c4ccccn4)CC3)C2)c1` (stereo not given), the inhibition was 2.5% (inactive). With `Cn1c(=O)c2c(ncn2CC(=O)N/N=C/c2cn[nH]c2-c2ccc(F)cc2)n(C)c1=O` the inhibition was -4.7% (inactive). With `O=C(/C=C/c1ccc(Cl)c([N+](=O)[O-])c1)c1cccnc1` the inhibition was 0.4% (inactive). `CCC1(CC)NC(=O)N(Cc2nc3ccccc3s2)C1=O` was tested, and the inhibition was 10.3% (inactive). For `C/C(=N\OC(=O)c1ccccc1)c1c(C)nc2cc(C)ccn12`, the inhibition was 1.1% (inactive). With `Cc1nnnn1/C(=C\c1ccccc1)C(=O)OCC(=O)N1CC2(C)CC1CC(C)(C)C2` (stereo not given) the inhibition was -6.6% (inactive). `CC(C)(C)NC(=O)CN(C(=O)c1csnn1)c1ccccc1-c1ccccc1` was tested, and the inhibition was 9.8% (inactive). In the case of `O=C1c2cccc3c([N+](=O)[O-])ccc(c23)C(=O)N1CC1CCCO1` (stereo not given), the inhibition was 0.7% (inactive). For `CCOC(=O)C1=C(c2ccc(OC)cc2)C(=O)c2ccccc2C1=O`, the inhibition was 31.9% (inactive). In the case of `Cc1ccc(SCCC(=O)Nc2cc(C)on2)cc1`, the inhibition was 6.5% (inactive). `CCOC(=O)C1=C(C)OC(N)=C(C#N)C1c1cncc(-c2ccc(F)cc2)c1` (stereo not given) was tested, and the inhibition was 14.8% (inactive). For `NC1=NN(c2cccc(C(=O)O)c2)C(=O)C1`, the inhibition was 19.2% (inactive). For `Cc1ccccc1NC(=S)NNC(=O)c1cccc(Br)c1`, the inhibition was 1.2% (inactive). For `OCCNCCOc1ccc(Cl)c(Cl)c1`, the inhibition was 3.7% (inactive). With `O=C(N/N=C/c1ccco1)c1ccc(C(=O)N/N=C/c2ccco2)o1` the inhibition was 2.5% (inactive). For `O=C(NC1CCCC1)C(NS(=O)(=O)c1ccc(Br)s1)c1ccccc1` (stereo not given), the inhibition was 15.8% (inactive). For `CC(C)CC[n+]1ccn(C2=C([O-])c3ccccc3C(=O)/C2=N\S(=O)(=O)c2ccccc2)c1`, the inhibition was 52.9% (active). `COc1ccc(-c2cc(C(=O)NC(Cc3c[nH]c4ccccc34)C(=O)O)c(C)o2)cc1OC` (stereo not given) was tested, and the inhibition was 6.7% (inactive). With `CCn1c(=S)[nH]c2sc3c(c2c1=O)CCCCC3` the inhibition was -4.4% (inactive). In the case of `COC(=O)c1ccc(NC(=S)NN2CCOCC2)cc1`, the inhibition was -2.2% (inactive). For `COC(=O)CC(=O)N1CCN(c2ccc(Cl)c(Cl)c2)CC1`, the inhibition was -3.9% (inactive). With `COc1ccc(N2CCN(C(=O)c3ccc4c(Cl)c5c(nc4c3)CCCC5)CC2)cc1` the inhibition was 17.9% (inactive). For `CC1CCCCN1C(=S)NCc1ccccc1` (stereo not given), the inhibition was -13% (inactive). `CC(C)N(Cc1ccccc1)C(=S)Nc1ccc(OC(F)F)cc1` was tested, and the inhibition was 0.3% (inactive). For `CCC(C)NCC(=O)Nc1ccc([N+](=O)[O-])cc1C(=O)Nc1ccccc1F` (stereo not given), the inhibition was 4.8% (inactive). `CN1CCN(CC#CCC2(O)c3ccccc3-c3ccccc32)CC1` was tested, and the inhibition was 4.1% (inactive). For `O=C1CSC(=S)N1/N=C/c1ccc(O)c([N+](=O)[O-])c1`, the inhibition was 5.2% (inactive). In the case of `COc1ccccc1CNC(=O)C1Cc2ccccc2C(=O)O1` (stereo not given), the inhibition was 14.2% (inactive). With `CC(C)(C)CC(=O)Nc1nnc(SCC(=O)NCc2cccs2)s1` the inhibition was 10.3% (inactive). For `O=c1c([N+](=O)[O-])cccn1Cc1ccc(F)cc1Cl`, the inhibition was 8% (inactive). With `CC(=O)n1cc([C@H]2C=C(C(=O)N3CCOCC3)O[C@@H](OCc3ccc(CO)cc3)C2)c2ccccc21` the inhibition was 13.3% (inactive). For `Cc1nc(N)c(Br)c(C)c1Br`, the inhibition was 4% (inactive). With `COC(=O)c1c(NC(=O)COC(=O)[C@@H](NS(=O)(=O)c2ccccc2)C(C)C)sc2c1CCC2` the inhibition was -20.8% (inactive). For `CCOC(=O)N1CCN(C(c2cccnc2)c2ccc3cccnc3c2O)CC1` (stereo not given), the inhibition was 23.8% (inactive). In the case of `N#Cc1ncc(C(F)(F)F)cc1Oc1cccnc1`, the inhibition was 1.5% (inactive). `Cc1nc2scc(-c3cccs3)c2c(=O)n1N` was tested, and the inhibition was 0% (inactive). In the case of `O=C(c1cn2ccccc2n1)N1CCc2c([nH]c3ccccc23)C1c1ccccn1` (stereo not given), the inhibition was 16.7% (inactive). For `O=C(NCc1ccccc1Cl)C1CCN(S(=O)(=O)N2CCOCC2)CC1`, the inhibition was 4.2% (inactive). For `O=[N+]([O-])c1cc(S(=O)(=O)CCCN2CCOCC2)ccc1F`, the inhibition was 10.3% (inactive). `COc1ccc(CC2(CO)CCN(Cc3cnn(C)c3)CC2)cc1` was tested, and the inhibition was 0.2% (inactive). With `COc1ccc(/C=N/S(=O)(=O)c2ccccc2)cc1OC` the inhibition was 8.4% (inactive). With `COCC(C)n1c(C)cc(C(=O)CSc2cc(C)c3ccccc3n2)c1C` (stereo not given) the inhibition was -2.6% (inactive). For `CCOC(=O)c1c(NC(=O)CNC2CCCc3ccccc32)sc(C(N)=O)c1C` (stereo not given), the inhibition was 2.5% (inactive). `CCOc1cc(C(=O)OCC(=O)Nc2cccc(C)c2)ccc1OCC(=O)N1CCOCC1` was tested, and the inhibition was -19.1% (inactive). `S=c1[nH]nc(-c2ccco2)n1/N=C/c1ccc(Br)s1` was tested, and the inhibition was 8.8% (inactive). In the case of `COc1ccccc1N=Cc1c(O)c2ccccc2oc1=O`, the inhibition was 2.9% (inactive). For `ClC1(Cl)CC1CSc1ncn[nH]1` (stereo not given), the inhibition was 10.4% (inactive). With `CCC(=O)Nc1sc(C(=O)Nc2ccccc2)c(C)c1C(=O)OC` the inhibition was 7.8% (inactive). In the case of `CCCCS(=O)c1snnc1C` (stereo not given), the inhibition was 7.1% (inactive). For `O=C(CC1NCCNC1=O)Nc1cc(Cl)cc(Cl)c1` (stereo not given), the inhibition was -3.6% (inactive). `Cc1cccc(OCCC(=O)Nc2cc(S(=O)(=O)N3CCCCC3)ccc2N2CCOCC2)c1` was tested, and the inhibition was 5.4% (inactive). For `Cc1ccc(N2C(=O)SC(N(CC(=O)O)c3ccc(C)cc3)C2=O)cc1` (stereo not given), the inhibition was 21.1% (inactive). For `OC(c1nnc(-c2ccccc2)o1)c1cccs1` (stereo not given), the inhibition was 10.6% (inactive). With `CCCc1cc(=O)[nH]c(SCC(=O)N2CCN(S(=O)(=O)c3ccc(C)cc3C)CC2)n1` the inhibition was 2.8% (inactive). In the case of `Cc1nc2ccc(NC(=S)N3CCC(C)CC3)cc2nc1C`, the inhibition was 29.3% (inactive). In the case of `Cc1ccnc2nc(C(=O)Nc3nnc(-c4ccccc4)o3)nn12`, the inhibition was 4.6% (inactive). With `CCCCn1c(O)c(N=NC(=O)Cn2c(C(F)(F)F)nc3ccccc32)c2ccccc21` the inhibition was 7.1% (inactive). For `COC(=O)Cc1ccc(NC(=S)NCc2ccccc2)cc1`, the inhibition was 12.1% (inactive). `CC(=O)Oc1cc2c(C(=O)NCCN3CCOCC3)c(C)oc2c2ccccc12` was tested, and the inhibition was 51% (active). For `Cc1nn2cc(-c3ccc(Cl)cc3)cnc2c1Br`, the inhibition was -0.7% (inactive). With `Cc1ccc(C(=O)c2ccc(N3CCN(C)CC3)c([N+](=O)[O-])c2)cc1` the inhibition was 9.1% (inactive). In the case of `O=C1NC(c2ccccc2)CCC1(Cl)Cl` (stereo not given), the inhibition was -1% (inactive). In the case of `O=C(c1snnc1-c1ccccc1)N1CCOCC1`, the inhibition was -2.4% (inactive). `O=C(COC(=O)CSc1nnc(-c2ccc(Cl)cc2)o1)Nc1cc(Cl)cc(Cl)c1` was tested, and the inhibition was -35.2% (inactive). With `O=C(CSc1nnc(SCc2ccc(Cl)cc2)s1)N/N=C/c1ccccc1Cl` the inhibition was -21.5% (inactive). With `CS(=O)(=O)c1ccc2nc(NC(=O)c3ccc(Cl)nc3)sc2c1` the inhibition was -4.6% (inactive). In the case of `OC(COCc1ccco1)CN1CCN(c2ccccc2)CC1` (stereo not given), the inhibition was 12.4% (inactive). `CCO[C@H]1OC(C(=O)N2CCOCC2)=C[C@@H](c2ccc3c(c2)OCO3)[C@@H]1CCCO` was tested, and the inhibition was 9.9% (inactive). In the case of `CCOc1ccc(C(=O)Nc2cccc(-c3ccc4nncn4n3)c2)cc1`, the inhibition was 2.6% (inactive). `O=C(Nc1ccc(N2CCN(C(=O)c3cccs3)CC2)cc1)c1cccnc1Cl` was tested, and the inhibition was 5.3% (inactive). In the case of `Cc1cccc(-c2nc3ccccc3c(=O)n2NC(=O)Cc2ccc(Cl)cc2)c1`, the inhibition was 12.9% (inactive). For `Cc1cc(/C=N/NC(=O)c2cccnc2)c(C)n1CC(C)C`, the inhibition was 2.9% (inactive). For `O=C(COC(=O)c1cc2c(s1)CCCC2)NCc1ccccc1Cl`, the inhibition was -30.3% (inactive). With `Cc1ccc(C2=NN(C(=O)CSc3nc(N)cc(N)n3)C(c3ccco3)C2)cc1` (stereo not given) the inhibition was -0.7% (inactive). `Cc1ccccc1C(=O)OC1OC(=O)C(Cl)=C1Nc1ccccc1` (stereo not given) was tested, and the inhibition was 2.3% (inactive). In the case of `O=C(N/N=C/c1ccc(OCc2ccccc2)cc1)c1ccc(O)cc1`, the inhibition was 4.1% (inactive). In the case of `CCOC(=O)Cc1cc(=O)[nH]c(=O)[nH]1`, the inhibition was 4.9% (inactive). In the case of `CCO[C@H]1OC(C(=O)Nc2ccccc2)=C[C@@H](C2CC2)[C@@H]1CCCO`, the inhibition was 10.9% (inactive). For `O=C(Nc1ccc(Cl)cc1)C1c2cccc[n+]2CC(=O)N1Cc1ccc2c(c1)OCO2` (stereo not given), the inhibition was 10.2% (inactive). `CCOC(=O)c1c(C)[nH]c(C2=NNC(=NC(C)COC)SC2)c1C` (stereo not given) was tested, and the inhibition was -0.8% (inactive). In the case of `CCOC(=O)c1cnc2[nH]c3ccccc3n2c1=O`, the inhibition was 5% (inactive). For `Oc1c(C(c2ccccn2)N2CCOCC2)ccc2cccnc12` (stereo not given), the inhibition was 50.6% (active). In the case of `CCOC(=O)c1c(C)[nH]c(=S)c(C#N)c1-c1ccccc1`, the inhibition was -20.7% (inactive). For `O=C(NC1CCCC1)C(c1ccc(N2CCOCC2)cc1)N(C(=O)c1ccco1)c1ccccc1F` (stereo not given), the inhibition was 14.1% (inactive). `CC(O)c1cccc(NC(=O)Cc2cccc3ccccc23)c1` (stereo not given) was tested, and the inhibition was 0.6% (inactive). With `CC1(C)C2CC=C(/C=N/NC(=O)c3ccc(Cl)cc3)C1C2` (stereo not given) the inhibition was 6.3% (inactive). `COC(=O)c1ccc(NC(=O)c2cc(Cl)ccc2OC)cc1` was tested, and the inhibition was 0.4% (inactive).
